# From PubChem
# DAX1 inh – DAX1 (NR0B1) inhibitors, primary screen, cell-based, HEK293, Gal4-DAX1, luciferase luminescence | HEK293 Gal4-DAX1 luciferase reporter | inhibition, % at 6.75 µM | hit rate 0.99% among 340,000 | AID 504766, 2011;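 active means inhibition above the mean over all tested compounds plus 3 SD, cut at about 4.2% in these data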;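 further: 0% = DAX1-transfected cells with DMSO and 100% = empty-vector control cells with DMSO; inhibition shows as a rise in luminescence from relieved DAX1 repression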
# GAA850 FXN act – FXN promoter activators, primary screen, cell-based, luciferase luminescence, HEK293 lucGAA850 | AID 540364, 2011 | activation, % at 6 µM | HEK293 lucGAA850 FXN promoter luciferase reporter, 24 h; percent of 10 µM SAHA response | hit rate 0.56% among 360,000;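 active means activation above the average of all compounds screened plus 3 SD, cutoff fixed separately per campaign, cut at about 7.5% in these data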;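 further: 0% = DMSO wells and 100% = 10 µM SAHA wells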
# HSF1 activator – HSF-1 activators, primary screen, NIH3T3-HGL cells, MG132 stress, luminescence, single point | NIH3T3-HGL HSF-1 luciferase reporter, 8 h; 100% = twice DMSO control signal | activation, % at 9 µM | hit rate 1.7% among 300,000;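 active means mean replicate activation of at least 50% with a set share of replicates each reaching 50%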;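 further: 0% = median of the neutral control wells and 100% = twice that signal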
# HSP90 inh – HSP90 inhibitors, primary screen, cell lysate, luminescence; Heat shock protein HSP 90 (rabbit reticulocyte lysate; luciferase refolding); Rabbit reticulocyte lysate, luciferase refolding luminescence, 3 h; inhibition, % at 5.6 µM; hit rate 0.91% among 290,000;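 active means inhibition above the screen-wide mean plus 3 SD, computed separately per campaign, cut at about 16% in these data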;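 further: 0% = DMSO wells and 100% = 60 µM geldanamycin wells; inhibitors lower the luminescence because luciferase stays unfolded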
# HSF1 inh – HSF1 inhibitors in luciferase reporter cells, primary screen, cell-based, NIH3T3, luminescence. AID 2098, 2009. NIH3T3-HGL HSE-luciferase, MG132-induced, luminescence 8 h; stronger effect = lower value. hit rate 0.77% among 300,000. activity change, negative = inhibition, % at 7.5 µM (by protocol);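 active means more than half of replicate wells show activity change below -50%, luminescence cut by over half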;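 further: luciferase reports HSF-1 transcriptional activity via heat shock element; 0% = median of DMSO wells and -100% = zero luminescence signal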
# AHR act – AHR activators, primary screen, cell-based, luminescence, luciferase reporter, human | AHR-responsive luciferase reporter cells | AID 2796, 2010 | Aryl hydrocarbon receptor (Homo sapiens), P35869 | hit rate 2.5% among 320,000 | activation, % at 5 µM; in the data active means activation above about 47%;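 further: 0% = vehicle wells and 100% = reference agonist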
# Target sequence (P35869 whole entry, looked up): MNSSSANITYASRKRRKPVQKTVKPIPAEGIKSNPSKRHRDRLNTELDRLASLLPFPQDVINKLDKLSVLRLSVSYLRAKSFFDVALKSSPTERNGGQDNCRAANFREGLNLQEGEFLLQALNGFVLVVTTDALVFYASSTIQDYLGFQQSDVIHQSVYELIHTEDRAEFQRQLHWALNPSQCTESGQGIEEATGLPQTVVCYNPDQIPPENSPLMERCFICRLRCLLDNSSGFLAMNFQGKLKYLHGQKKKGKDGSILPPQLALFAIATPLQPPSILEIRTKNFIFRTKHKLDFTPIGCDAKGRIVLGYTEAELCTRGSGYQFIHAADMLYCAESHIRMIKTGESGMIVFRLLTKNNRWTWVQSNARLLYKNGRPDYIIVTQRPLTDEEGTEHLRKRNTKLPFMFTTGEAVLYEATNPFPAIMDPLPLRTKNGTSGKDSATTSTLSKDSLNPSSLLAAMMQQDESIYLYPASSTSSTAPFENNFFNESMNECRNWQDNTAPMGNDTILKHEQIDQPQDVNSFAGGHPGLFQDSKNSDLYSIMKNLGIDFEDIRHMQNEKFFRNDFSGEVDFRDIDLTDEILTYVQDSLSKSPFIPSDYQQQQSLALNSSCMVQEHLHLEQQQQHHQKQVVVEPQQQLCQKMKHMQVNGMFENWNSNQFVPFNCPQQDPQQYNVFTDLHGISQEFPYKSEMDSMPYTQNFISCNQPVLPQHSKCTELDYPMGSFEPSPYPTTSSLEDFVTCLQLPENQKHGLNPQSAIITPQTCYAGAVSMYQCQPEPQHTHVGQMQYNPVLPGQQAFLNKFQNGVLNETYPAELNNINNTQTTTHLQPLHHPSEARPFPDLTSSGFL
# GAA30 counter – GAA30 FXN promoter activators, confirmation, counter-screen for GAA850 frataxin promoter activator project, cell-based, luminescence, HEK293, lucGAA30, triplicate. shares compounds with GAA850 FXN act. HEK293 lucGAA30 FXN promoter luciferase, 24 h; DMSO = 0%, 5 µM ipriflavone = 100%. activation, % at 6 µM. hit rate 66% among 1,900. AID 588350, 2011;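 active means mean activation above the mean of solvent-only control wells plus 3 SD, cut at about 22% in these data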;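 further: counterscreen of GAA850 promoter hits where activity marks nonselective or luminescence artifacts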
# GAA850 confirm – FXN GAA850 promoter activators in reporter cells, confirmation, cell-based, luminescence, HEK293 lucGAA850, triplicate; shares compounds with GAA850 FXN act; HEK293 lucGAA850 FXN promoter luciferase reporter, 24 h; 100% = activation by SAHA; activation, % at 6 µM; hit rate 86% among 1,900; AID 588351, 2011;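 active means mean activation above a set limit taken from the primary screen, cut at about 8% in these data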;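 further: 0% = DMSO wells and 100% = 10 µM SAHA wells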
# * hit, by the source's call; . = no result shown. Shown are actives, neighbours in structure and some others; about 5.9% of the full set was active somewhere.
SMILES,DAX1 inh,GAA850 FXN act,HSF1 activator,HSP90 inh,HSF1 inh,AHR act,GAA30 counter,GAA850 confirm
Cc1ccc(C2CC(c3ccco3)n3ncnc3N2)cc1 (stereo not given),0,11*,-1,4,1,2,12,6
CCCn1c(CC)nc([N+](=O)[O-])c1Sc1ncn[nH]1,-1,0,.,.,.,.,.,.
CC1Cc2ccccc2N1C(=O)c1ccc(Br)o1 (stereo not given),2,4,42,1,25,16,.,.
C[C@@H]1COC(=O)[C@H](Cc2ccc(F)cc2)C/C=C\C[C@@H](CC(=O)NCCO)C(=O)N1,2,-1,.,.,.,-1,.,.
C/C=C/c1ccc(OCCOCCNCc2ccccc2)c(OC)c1,0,6,-6,0,-2,1,.,.
CC(=O)NC12CC3CC(C1)CC(C(=O)Oc1ccc(N(C)S(=O)(=O)c4cc(C)ccc4C)cc1)(C3)C2,0,2,-5,.,-2,-1,.,.
C/C(=N\NC(=O)c1ccccc1)c1ccc(N2CCCCC2)cc1,1,8.0*,24,0,1,3,98*,34*
Nc1nc(N)nc(-c2ccccc2O)n1,-1,7,1,1,-3,18,.,.
FC(F)Oc1ccc(-n2cc(-c3ccc(Cl)cc3)[n+]3c2CCCCC3)cc1,-2,-2,-3,3,-18,-1,.,.
CC(C)N(CCCNC(=O)Cn1ncc2c([nH]c3ccccc32)c1=O)Cc1ccccc1,1,-1,-10,1,-12,8,.,.
CC(C)(C)c1cc(C(=O)N/N=C/c2ccco2)n[nH]1,1,8.3*,31,1,17,15,73*,29*
COc1ccc(CCNc2oc(-c3ccccc3OC)nc2C#N)cc1OC,-2,0,48,5,41,25,.,.
O=C1c2ccc(-c3ccc(Cl)c(C(F)(F)F)c3)cc2S(=O)(=O)c2cccc(C(=O)N3CCN(c4ccc(Cl)cn4)CC3)c21,0,-1,.,.,.,-4,.,.
Cc1ccc(S(=O)(=O)NC(=O)NCC2CCN(S(=O)(=O)c3ccccc3)CC2)cc1,1,1,14,-1,5,2,.,.
CC(C)=CCC/C(C)=C/C=N/NC(=O)c1ccccc1[N+](=O)[O-],-2,8.6*,-11,1,-6,0,17,5
O=C(COc1ccccc1/C=C1/NC(=O)NC1=O)Nc1ccccc1,-1,-1,16,3,9,36,.,.
O=C(NCCCn1ccnc1)c1cc2cc([N+](=O)[O-])ccc2oc1=O,4.2*,12*,-5,-2,-3,4,11,7
Cc1c(CCOC(=O)C23CC4CC(CC(C)(C4)C2)C3)sc[n+]1CC(=O)c1ccccc1,0,8.3*,31,8,9,-1,31*,20*
CCc1ccccc1-n1ncc(C(=O)Nc2ccc(OC)cc2)c1C,2,3,.,.,.,.,.,.
COc1ccc(-c2cc(CCC(=O)N3CCN(c4cc(C)ccc4C)CC3)[nH]n2)cc1,-3,5,.,.,.,.,.,.
COc1cc(SC)ccc1C(=O)OCC(=O)NC(=O)NC(C)C,0,1,17,-7,1,-1,.,.
N#C/C(=C\c1c[nH]c2ccccc12)c1nnc2n1CCCCC2,-2,1,1,-3,-6,-12,.,.
Cc1nc(NC(=O)c2ccc(Br)s2)sc1C(=O)N(C)C,2,8.4*,31,-3,17,5,115*,33*
COc1nc(N)nc(NC(=O)c2cccs2)c1N=O,0,16*,16,.,3,6,4,31*
CN=C1S/C(=C\c2ccc(O)c(OC)c2)C(=O)N1C,.,9.9*,32,.,16,-1,113*,35*
SMILES,DAX1 inh,GAA850 FXN act,HSF1 activator,HSP90 inh,HSF1 inh,AHR act,GAA30 counter,GAA850 confirm
Cc1cccc2cc3ccccc3nc12,0,1,19,.,2,0,.,.
Cc1cc(C)n2cc(CSc3nc4ccccc4s3)nc2n1,2,7.7*,39,3,20,26,98*,30*
COC(=O)c1c(-c2ccccc2)csc1NC1=NS(=O)(=O)c2ccccc21,2,8.9*,45,5,40,16,125*,43*
CCCCOc1cccc(/C=C(\C#N)C(=O)NC2CC2)c1,0,1,7,-1,-2,3,.,.
CCCn1cnc2c(SCc3ccc(Cl)cc3)nc(N)nc21,2,9.8*,.,.,.,.,45*,25*
CCCS(=O)(=O)Nc1ccc(N2CCCCC2)c(S(=O)(=O)Nc2ccccc2OC)c1,1,7.8*,.,.,.,.,19,9.1*
Nc1nc2ccccc2cc1-c1cccs1,5.4*,7.8*,53*,-2,10,7,90*,34*
COC1C(=O)CCC2(CO2)C1(O)C1(C)OC1CC=C(C)C (stereo not given),.,-3,.,.,.,.,.,.
COc1ccc(-c2cc(C(F)(F)F)nc(S(=O)(=O)CCCC(=O)Nc3cccnc3Cl)n2)cc1OC,-2,8.7*,.,1,.,.,54*,52*
CC(=O)Nc1ccc(/C=N/Nc2nc3ccccc3s2)cc1,4.8*,8.7*,68*,-3,47,.,123*,36*
Cc1cc(O)c(NC(=O)c2ccc(Br)o2)cc1C,0,9.3*,-13,0,3,38,91*,27*
Cc1cc(C(=O)Nc2sc(C)c(-c3ccc(F)cc3)c2C(N)=O)no1,3,8.4*,12,-5,7,5,106*,31*
Cc1ccc(OCc2ccc([N+](=O)[O-])cc2)c([N+](=O)[O-])n1,1,8.4*,13,-5,17,4,117*,34*
Cc1ccc(C(=O)Nc2ccccc2-c2ccccc2)cc1[N+](=O)[O-],-1,2,-11,1,-7,9,.,.
